Hits are enriched below; roughly 2% of the tested compounds scored in any of these assays.
CHO-K1 Ca antag – M1 antagonist counterscreen hit in parental CHO-K1 cells | ATP-induced calcium, Fluo-8 fluorescence | inhibition, % at 3 µM | 360,000 compounds, 0.6% hits;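 active = inhibition above a per-plate cutoff, the plate's mean sample inhibition plus 3 SD, cut at about 24% in these data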;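 also: 0% = DMSO plus EC80 ATP and 100% = DMSO alone without ATP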
M4 antag – blocks acetylcholine activation of human M4 receptor. P08173. CHO-hM4 cells, ACh EC80, Fluo-8 calcium fluorescence. inhibition, % at 3 µM. 360,000 compounds, 0.73% hits. AID 624125;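 active = inhibition above its plate's cutoff, the mean inhibition of sample wells plus 3 SD, cut at about 27% in these data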;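 also: 0% = acetylcholine EC80 with DMSO and 100% = DMSO without agonist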
Target sequence (P08173 whole entry, looked up): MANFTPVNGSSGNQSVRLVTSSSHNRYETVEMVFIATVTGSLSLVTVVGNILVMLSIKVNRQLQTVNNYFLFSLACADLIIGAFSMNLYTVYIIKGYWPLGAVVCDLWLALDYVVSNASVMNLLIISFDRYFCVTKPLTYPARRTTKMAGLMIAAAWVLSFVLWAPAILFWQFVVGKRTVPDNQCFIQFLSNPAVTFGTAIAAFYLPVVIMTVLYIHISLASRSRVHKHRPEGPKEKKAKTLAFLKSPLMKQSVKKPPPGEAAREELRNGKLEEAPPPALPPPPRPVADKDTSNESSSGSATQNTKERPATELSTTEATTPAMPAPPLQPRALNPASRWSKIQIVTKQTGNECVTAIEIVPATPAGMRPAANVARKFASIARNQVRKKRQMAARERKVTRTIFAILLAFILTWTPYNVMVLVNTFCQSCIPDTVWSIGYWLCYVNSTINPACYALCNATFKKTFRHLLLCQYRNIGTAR
M1 ag parental – nonselective activator or artifact in parental CHO-K1 cells; 360,000 compounds, 0.48% hits; activation, % at 3 µM; AID 602248; Fluo-8 calcium fluorescence; scaled to maximal ATP response, vehicle zero; in the data active = activation above about 15%;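 also: untransfected CHO-K1 host cells lacking M1 receptor as counterscreen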
M4 PAM – potentiates acetylcholine response at human M4 receptor; CHO-K1 hM4/Gqi5, Fluo-8 calcium fluorescence, ACh EC20; 0% = ACh EC20, 100% = maximal ACh; activation, % at 3 µM; 360,000 compounds, 0.4% hits; AID 624126;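 active = activation above its plate's cutoff, the mean activation of sample wells plus 3 SD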
CHO-K1 Ca PAM – M1 PAM counterscreen hit in parental CHO-K1 cells; AID 602247; 360,000 compounds, 0.02% hits; ATP EC20, Fluo-8 calcium fluorescence; 0% at ATP EC20, 100% at ATP max; activation, % at 3 µM;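 active = activation above the run cutoff, the mean activation of all test compounds plus 3 SD, cut at about 40% in these data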;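 also: peak over basal fluorescence ratio in a 140 s read after ATP addition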
CHRM4 agonist – agonists of human muscarinic M4 receptor (CHRM4) | P08173 | CHO-K1 hM4/Gqi5, Fluo-8 calcium fluorescence; vehicle 0%, full acetylcholine response 100% | activation, % at 3 µM | 360,000 compounds, 0.14% hits | AID 624127;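 active = activation above the run mean over all test wells plus 3 SD, cut at about 32% in these data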;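 also: peak over basal fluorescence ratio per well then scaled between controls; 0% = DMSO wells and 100% = acetylcholine at EC100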
The depositor's hits bear a star; . = not tested or not shown.

SMILES	CHO-K1 Ca antag	M4 antag	M1 ag parental	M4 PAM	CHO-K1 Ca PAM	CHRM4 agonist
CC(=O)Nc1cccc(C(=O)OCC(=O)NC2CCCCCCC2)c1	-14	-8	15*	2	-10	21
O=C1NCCN1CCNS(=O)(=O)c1cc(C(F)(F)F)cc(C(F)(F)F)c1	-8	-2	0	8	-5	1
CCN(C(=O)CSc1nnc(C(C)N(C)C)n1-c1ccc(F)cc1)C1CCS(=O)(=O)C1 (centres undefined)	5	8	0	-6	-12	2
CCn1c2ccccc2c2nc3ccccc3nc21	-1	-9	1	12	18	2
NC(=O)COC(=O)c1ccc(S(=O)(=O)NCc2ccco2)cc1	-19	-11	0	20*	15	1
Cc1ccc(S(=O)(=O)CCC(=O)OC(C)C(=O)NC2CCCCC2C)cc1 (centres undefined)	6	14	0	-3	13	-1
CCN(CC)CCNC(=O)c1cc(S(=O)(=O)N2CCc3ccccc32)cn1C	15	12	6	-10	13	21
CC(NC(=O)Nc1cccc(Cl)c1)C(c1cccs1)N1CCCC1 (centres undefined)	5	3	14	-2	9	9
O=C(NC1CCCC1)C(c1ccccn1)N(C(=O)c1csnn1)c1ccccc1F (centres undefined)	-8	-16	1	4	1	1
Cc1ccc(NC(=O)N2CCCC2C(=O)NCC2CCCCC2)cc1 (centres undefined)	-2	-10	1	6	-8	0
Nc1ccc2nc3n(c(=O)c2c1)CCC3	26*	-6	0	2	-5	1
N#CCCN(C(=O)COC(=O)c1ccc(CNS(=O)(=O)c2ccc(F)c(Cl)c2)cc1)c1ccc(F)cc1	1	50*	6	-17	11	15
COc1ccc(OCCCC(=O)OCC(=O)Nc2sccc2C(N)=O)cc1	12	9	14	-10	-23	23
COC(=O)c1ccc(COC(=O)C(NC(=O)Cc2ccccc2)C(C)C)cc1 (centres undefined)	1	-3	1	-3	-6	3
COc1ccc(S(N)(=O)=O)cc1C(=O)OCCCOC(=O)c1cc(S(N)(=O)=O)ccc1OC	-7	9	0	-1	15	0
CCCCN(CC)Cc1c(O)ccc2c(-c3ccccc3)cc(=O)oc12	1	28*	1	-26	3	0
COCCC1CCCCN1C(=O)c1cc(COc2ccc(-n3cncn3)cc2)on1 (centres undefined)	25*	-1	15	-5	-17	16
CN(C)CC/C=C1/c2ccccc2Sc2ccc(Cl)cc21	-3	99*	1	-19	8	9
O=C(O)CCCCn1c(SCc2cc(=O)n3cc(Cl)ccc3n2)nc2ccsc2c1=O	-1	-4	1	-1	13	0
C[C@@H]1ON(C)[C@H]2C[C@H]3c4[nH]c5ccccc5c4CCN3C(=O)[C@@H]12	-2	-4	0	-1	1	1
CCN(CC)CCOC(c1ccccc1)c1ccc(C)cc1 (centres undefined)	1	43*	1	-17	19	2
N#C/C(=C\c1ccc(O)c([N+](=O)[O-])c1)c1nc2ccccc2s1	29*	7	14	-6	-10	14
Cc1cc(C)cc(OCC(=O)Nc2ccc(N3CCN(C(=O)c4ccco4)CC3)cc2)c1	-2	32*	13	-18	-8	27
CCCCc1cc(=O)oc2cc(OC3CCCCC3=O)ccc12 (centres undefined)	-13	-23	0	-4	5	1
CCCCn1nnc(NC(=O)CC23CC4CC(CC(C4)C2)C3)n1	-12	-8	0	15*	11	1
SMILES	CHO-K1 Ca antag	M4 antag	M1 ag parental	M4 PAM	CHO-K1 Ca PAM	CHRM4 agonist
Cc1ccc2[nH]c(C(=O)N3CCOCC3)cc2c1	25*	-13	0	1	-12	0
O=C(COc1cccc(NC(=O)c2cccc([N+](=O)[O-])c2)c1)c1ccc(Br)cc1	5	-1	1	-6	1	5
CCN(CC)c1ccc(/C=C2\SC(=O)N(C(C)C)C2=O)o1	3	41*	2	-3	10	4
CC(Oc1cc2oc(=O)c3c(c2cc1Cl)CCC3)C(=O)NCc1ccccn1 (centres undefined)	-9	4	3	-3	14	0
C[C@H]1CN([C@@H](C)CO)C(=O)CCCn2cc(nn2)CO[C@@H]1CN(C)S(=O)(=O)c1ccc(Oc2ccccc2)nc1	-9	-26	0	4	9	6
O=C1NC(=Nc2cccnc2)S/C1=C/c1ccc(F)cc1	-5	-19	0	16*	17	2
O=C(/C=C/c1cccc(Cl)c1)N1CCC(Cc2ccccc2)CC1	25*	-10	1	-5	-12	-1
COc1cc(NS(=O)(=O)c2ccc(C)cc2)c2ncccc2c1	8	26	0	0	18	1
CCOC(=O)c1c(NC(=O)COc2cccc3c2CCN(CC)C3=O)sc2c1CCC2	13	4	-1	22*	-4	2
Cc1cccc(NC(=O)CNC(=O)CCNC(=O)c2ccc(C(C)(C)C)cc2)c1C	-13	-1	1	6	18	0
Cc1ccc(N2CN(CCc3ccccc3)CNC2=S)cc1	-4	-7	0	14*	-6	0
O=C(NC1CCSc2ccccc21)c1cccc(OC(F)F)c1 (centres undefined)	-23	-9	2	1	-8	2
OCCN1CCN(c2ncnc3c2ncn3[C@H]2CN(Cc3ccccc3)C[C@@H](CO)O2)CC1	-7	-8	0	5	8	1
CC1CN(C(=O)c2ccc(S(=O)(=O)Nc3cccc(C(F)(F)F)c3)cc2)CC(C)O1 (centres undefined)	0	-11	21*	-2	-9	12
CCOC(=O)[C@]12CCCC=C1N(Cc1ccco1)C(=O)[C@H](CC(=O)N1CCN(C(=O)c3ccco3)CC1)C2	-16	-3	0	24*	17	-2
CCn1nc(C(=O)N2CCN(Cc3nc4ccccc4s3)CC2)c2ccccc2c1=O	10	35*	7	-14	-20	22
CCCC(CCC)C(=O)Nc1ccc2c(c1)N(C(=O)CN1CCN(C)CC1)c1ccccc1CC2	-13	44*	0	-24	-2	1
CCCCCC[N+](C)(C)CC/C=C1/c2ccccc2Sc2ccc(Cl)cc21	2	99*	0	-59	-3	-1
CN(C)CCCN1c2ccccc2Sc2ccc(C(F)(F)F)cc21	.	83*	.	-17	.	11
CC(C)CCNC(=O)C1(C)CCN1Cc1ccc(-c2ccccn2)cc1 (centres undefined)	-9	-23	1	-7	3	5
